We go through one sequence from paper PMC7862700, “An all-to-all approach to the identification of sequence-specific readers for epigenetic DNA modifications on cytosine”.

What all share (assay): DAPPL (digital affinity profiling via proximity ligation, sequencing); 10 mM Tris-HCl pH 7.5, 50 mM NaCl, 1 mM DTT, 4% glycerol, room temperature, 30 min; GST-TFs on glutathione beads, 16-mer random dsDNA library, 0.1% formaldehyde crosslink after washing; high values mean tight binding
One assay has as its target T1, FLI1 (Homo sapiens, UniProt Q01543 1-452).
T1 sequence: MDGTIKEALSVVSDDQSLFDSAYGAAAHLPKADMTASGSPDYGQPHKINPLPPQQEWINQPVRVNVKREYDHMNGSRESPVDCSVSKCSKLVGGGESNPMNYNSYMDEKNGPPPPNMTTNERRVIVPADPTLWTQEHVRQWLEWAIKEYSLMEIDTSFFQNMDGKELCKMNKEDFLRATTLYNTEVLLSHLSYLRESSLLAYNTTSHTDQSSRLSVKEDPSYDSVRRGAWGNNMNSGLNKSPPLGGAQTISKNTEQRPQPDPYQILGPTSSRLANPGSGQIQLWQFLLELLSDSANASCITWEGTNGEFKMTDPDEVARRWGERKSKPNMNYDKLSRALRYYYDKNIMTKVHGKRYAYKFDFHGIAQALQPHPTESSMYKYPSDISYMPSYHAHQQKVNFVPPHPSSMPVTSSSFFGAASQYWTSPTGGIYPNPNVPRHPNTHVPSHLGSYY
To be noted: protein: recombinant; tags: N-terminal GST; dsDNA, one strand shown. In a few lines: (§1)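 Binding signal is each hexamer's read frequency for a factor divided by its frequency in the tag-only sample. The factors were GST-fused human transcription factors from yeast, captured on glutathione beads, DNA-barcoded and pooled with that sample. Pools were incubated with 200 nmole of a random double-stranded 16-mer DNA library in Tris/NaCl/DTT/glycerol buffer at room temperature for 30 min, then washed, crosslinked with 0.1% formaldehyde, proximity-ligated with BsaI/T4 ligase (1 h, 37 °C), PCR-amplified and sequenced on an Illumina NextSeq500.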

A further assay addresses T2, ELK1 (Homo sapiens, UniProt P19419 1-428).
T2 sequence: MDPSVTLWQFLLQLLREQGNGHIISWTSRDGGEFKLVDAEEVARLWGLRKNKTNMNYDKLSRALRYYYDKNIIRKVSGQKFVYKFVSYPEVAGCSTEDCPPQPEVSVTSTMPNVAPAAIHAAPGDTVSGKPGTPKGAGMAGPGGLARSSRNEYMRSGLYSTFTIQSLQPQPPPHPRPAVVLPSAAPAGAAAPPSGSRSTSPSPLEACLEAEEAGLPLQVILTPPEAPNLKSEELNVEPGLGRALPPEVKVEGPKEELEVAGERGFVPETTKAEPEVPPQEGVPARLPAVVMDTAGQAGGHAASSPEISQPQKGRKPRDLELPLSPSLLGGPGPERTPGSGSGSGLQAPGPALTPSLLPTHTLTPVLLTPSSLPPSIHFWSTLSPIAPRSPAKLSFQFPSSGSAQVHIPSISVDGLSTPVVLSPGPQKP
Particulars: protein: recombinant; tags: N-terminal GST; dsDNA, one strand shown. In outline: as §1

The target of the next assay is T3, GABPA (Homo sapiens, UniProt Q06546 1-454).
T3 sequence: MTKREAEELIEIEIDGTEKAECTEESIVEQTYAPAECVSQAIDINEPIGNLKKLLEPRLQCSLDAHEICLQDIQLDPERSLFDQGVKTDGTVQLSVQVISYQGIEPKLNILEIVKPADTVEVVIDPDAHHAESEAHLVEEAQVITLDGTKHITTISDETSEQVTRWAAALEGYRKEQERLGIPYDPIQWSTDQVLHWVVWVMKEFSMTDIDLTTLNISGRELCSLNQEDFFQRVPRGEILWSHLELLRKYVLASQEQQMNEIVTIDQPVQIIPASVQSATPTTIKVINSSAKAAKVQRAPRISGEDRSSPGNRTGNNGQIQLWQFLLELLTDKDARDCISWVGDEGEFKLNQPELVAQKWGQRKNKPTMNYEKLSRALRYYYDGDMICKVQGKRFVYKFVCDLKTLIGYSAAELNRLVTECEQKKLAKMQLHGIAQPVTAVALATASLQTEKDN
Particulars: protein: recombinant; tags: N-terminal GST; dsDNA, one strand shown. In a few lines:
as §1

Another assay has as its target T4, ERG (Homo sapiens, UniProt P11308 1-479).
T4 sequence: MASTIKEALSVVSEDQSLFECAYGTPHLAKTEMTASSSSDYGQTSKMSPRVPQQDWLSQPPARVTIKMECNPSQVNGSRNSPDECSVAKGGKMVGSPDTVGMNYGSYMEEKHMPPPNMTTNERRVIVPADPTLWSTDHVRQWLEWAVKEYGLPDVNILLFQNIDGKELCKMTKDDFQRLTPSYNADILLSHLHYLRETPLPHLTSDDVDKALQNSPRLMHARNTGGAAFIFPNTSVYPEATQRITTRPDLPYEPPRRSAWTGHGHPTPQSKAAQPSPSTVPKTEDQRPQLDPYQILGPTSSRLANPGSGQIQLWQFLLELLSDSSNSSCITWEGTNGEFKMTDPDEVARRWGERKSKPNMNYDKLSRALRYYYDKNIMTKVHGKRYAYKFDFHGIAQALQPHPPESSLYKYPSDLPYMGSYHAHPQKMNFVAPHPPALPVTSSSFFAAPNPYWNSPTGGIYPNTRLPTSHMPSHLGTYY
To be noted: protein: recombinant; tags: N-terminal GST; dsDNA, one strand shown. In outline:
as §1

Another assay has as its target ELF1 (Homo sapiens, UniProt P32519 1-619). Particulars: protein: recombinant; tags: N-terminal GST; dsDNA, one strand shown. In outline:
as §1

A further assay concerns the target T5, EHF (Homo sapiens, UniProt Q9NZC4 1-300).
T5 sequence: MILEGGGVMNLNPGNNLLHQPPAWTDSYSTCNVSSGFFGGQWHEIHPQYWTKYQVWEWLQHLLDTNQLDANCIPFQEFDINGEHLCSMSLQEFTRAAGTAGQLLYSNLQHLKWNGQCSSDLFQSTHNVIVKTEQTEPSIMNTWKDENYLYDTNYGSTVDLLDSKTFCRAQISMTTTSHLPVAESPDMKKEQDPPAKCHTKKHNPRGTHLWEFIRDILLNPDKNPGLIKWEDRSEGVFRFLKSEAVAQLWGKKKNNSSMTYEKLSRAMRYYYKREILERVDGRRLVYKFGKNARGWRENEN
Particulars: protein: recombinant; tags: N-terminal GST; dsDNA, one strand shown. In outline: as §1

The next assay deals with SPI1 (Homo sapiens, UniProt P17947 1-270). Particulars: protein: recombinant; tags: N-terminal GST; dsDNA, one strand shown. In outline:
as §1

In a further assay the target is SPIB (Homo sapiens, UniProt Q01892 1-262). Particulars: protein: recombinant; tags: N-terminal GST; dsDNA, one strand shown. In a few lines:
as §1

The target in another assay is T6, ELK3 (Homo sapiens, UniProt P41970 1-407).
T6 sequence: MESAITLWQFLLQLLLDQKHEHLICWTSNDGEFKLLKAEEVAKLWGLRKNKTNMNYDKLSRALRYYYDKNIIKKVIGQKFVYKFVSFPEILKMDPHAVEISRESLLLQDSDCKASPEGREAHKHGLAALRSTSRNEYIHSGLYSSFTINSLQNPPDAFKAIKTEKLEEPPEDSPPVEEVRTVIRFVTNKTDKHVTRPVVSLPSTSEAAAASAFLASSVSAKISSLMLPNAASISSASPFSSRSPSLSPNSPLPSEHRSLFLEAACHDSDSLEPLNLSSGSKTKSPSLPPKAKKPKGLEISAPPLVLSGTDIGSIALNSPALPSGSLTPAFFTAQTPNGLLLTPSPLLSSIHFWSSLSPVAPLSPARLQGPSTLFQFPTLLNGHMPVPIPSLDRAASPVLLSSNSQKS
To be noted: protein: recombinant; tags: N-terminal GST; dsDNA, one strand shown. In a few lines: as §1

The target of another assay is T7, FEV (Homo sapiens, UniProt Q99581 1-238).
T7 sequence: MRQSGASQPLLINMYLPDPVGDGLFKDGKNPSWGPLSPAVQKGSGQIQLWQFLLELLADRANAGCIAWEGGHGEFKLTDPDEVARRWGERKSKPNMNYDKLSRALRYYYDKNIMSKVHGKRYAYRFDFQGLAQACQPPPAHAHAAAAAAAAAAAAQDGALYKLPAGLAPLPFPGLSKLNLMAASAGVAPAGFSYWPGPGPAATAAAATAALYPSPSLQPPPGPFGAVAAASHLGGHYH
Particulars: protein: recombinant; tags: N-terminal GST; dsDNA, one strand shown. In outline: as §1

A further assay has as its target ETV5 (Homo sapiens, UniProt P41161 1-510). Particulars: protein: recombinant; tags: N-terminal GST; dsDNA, one strand shown. In a few lines: as §1
The target of the next assay is HSF1 (Homo sapiens, UniProt Q00613 1-529). Particulars: protein: recombinant; tags: N-terminal GST; chain copies: 3; dsDNA, one strand shown. In outline: as §1
The next assay concerns the target T8, SPIC (Homo sapiens, UniProt Q8N5J4 1-248).
T8 sequence: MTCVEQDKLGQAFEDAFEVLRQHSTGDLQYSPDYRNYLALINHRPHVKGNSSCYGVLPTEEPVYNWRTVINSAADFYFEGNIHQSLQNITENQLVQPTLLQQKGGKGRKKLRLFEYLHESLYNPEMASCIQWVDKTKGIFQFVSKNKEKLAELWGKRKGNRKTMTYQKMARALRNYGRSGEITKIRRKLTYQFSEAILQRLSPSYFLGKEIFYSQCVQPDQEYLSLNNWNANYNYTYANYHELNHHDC
To be noted: protein: recombinant; tags: N-terminal GST; dsDNA, one strand shown. In outline: as §1

The next assay has as its target ELF4 (Homo sapiens, UniProt Q99607 1-663). Particulars: protein: recombinant; tags: N-terminal GST; dsDNA, one strand shown. In outline: as §1
The target of the next assay is T9, ELK4 (Homo sapiens, UniProt P28324-2 1-405).
T9 sequence: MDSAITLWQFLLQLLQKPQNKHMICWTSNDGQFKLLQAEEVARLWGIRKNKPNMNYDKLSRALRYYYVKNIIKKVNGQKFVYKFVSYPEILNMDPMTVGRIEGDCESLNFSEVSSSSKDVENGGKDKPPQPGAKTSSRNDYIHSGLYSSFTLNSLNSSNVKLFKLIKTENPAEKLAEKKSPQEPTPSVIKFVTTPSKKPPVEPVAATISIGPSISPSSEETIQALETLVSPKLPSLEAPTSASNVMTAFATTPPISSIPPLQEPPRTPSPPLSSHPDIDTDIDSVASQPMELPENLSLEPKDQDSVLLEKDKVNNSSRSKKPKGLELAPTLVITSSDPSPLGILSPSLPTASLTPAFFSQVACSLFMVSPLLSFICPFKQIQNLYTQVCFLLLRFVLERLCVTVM
To be noted: protein: recombinant; tags: N-terminal GST; dsDNA, one strand shown. In a few lines: as §1

In another assay the target is T10, ETV2 (Homo sapiens, UniProt O00321 1-342).
T10 sequence: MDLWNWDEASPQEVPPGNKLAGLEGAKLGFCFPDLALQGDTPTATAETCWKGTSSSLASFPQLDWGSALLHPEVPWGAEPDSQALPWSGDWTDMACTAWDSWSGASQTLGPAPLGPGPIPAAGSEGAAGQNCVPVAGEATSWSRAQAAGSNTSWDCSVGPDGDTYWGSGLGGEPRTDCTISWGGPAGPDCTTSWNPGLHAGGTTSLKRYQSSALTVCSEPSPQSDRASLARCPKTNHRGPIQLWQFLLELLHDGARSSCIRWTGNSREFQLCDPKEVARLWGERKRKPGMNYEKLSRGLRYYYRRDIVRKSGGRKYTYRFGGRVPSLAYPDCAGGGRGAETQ
To be noted: protein: recombinant; tags: N-terminal GST; dsDNA, one strand shown. In outline: as §1

A further assay addresses T11, ELF3 (Homo sapiens, UniProt P78545 1-371).
T11 sequence: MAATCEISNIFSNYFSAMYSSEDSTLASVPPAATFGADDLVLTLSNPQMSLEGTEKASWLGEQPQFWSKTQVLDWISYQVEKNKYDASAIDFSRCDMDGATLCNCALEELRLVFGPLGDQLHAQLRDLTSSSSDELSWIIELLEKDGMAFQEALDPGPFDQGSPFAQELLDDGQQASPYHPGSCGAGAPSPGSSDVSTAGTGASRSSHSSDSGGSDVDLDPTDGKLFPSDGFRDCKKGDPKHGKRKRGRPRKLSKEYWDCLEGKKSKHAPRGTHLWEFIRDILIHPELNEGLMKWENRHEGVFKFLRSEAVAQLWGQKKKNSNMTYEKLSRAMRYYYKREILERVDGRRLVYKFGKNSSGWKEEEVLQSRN
Particulars: protein: recombinant; tags: N-terminal GST; dsDNA, one strand shown. In a few lines: as §1

In the next assay the target is CRX (Homo sapiens, UniProt O43186 1-299). Particulars: protein: recombinant; tags: N-terminal GST; dsDNA, one strand shown. In a few lines: as §1
In a further assay the target is ETV1 (Homo sapiens, UniProt P50549 1-477). Particulars: protein: recombinant; tags: N-terminal GST; dsDNA, one strand shown. In a few lines:
as §1

Sequence of ETV1 (P50549 whole entry): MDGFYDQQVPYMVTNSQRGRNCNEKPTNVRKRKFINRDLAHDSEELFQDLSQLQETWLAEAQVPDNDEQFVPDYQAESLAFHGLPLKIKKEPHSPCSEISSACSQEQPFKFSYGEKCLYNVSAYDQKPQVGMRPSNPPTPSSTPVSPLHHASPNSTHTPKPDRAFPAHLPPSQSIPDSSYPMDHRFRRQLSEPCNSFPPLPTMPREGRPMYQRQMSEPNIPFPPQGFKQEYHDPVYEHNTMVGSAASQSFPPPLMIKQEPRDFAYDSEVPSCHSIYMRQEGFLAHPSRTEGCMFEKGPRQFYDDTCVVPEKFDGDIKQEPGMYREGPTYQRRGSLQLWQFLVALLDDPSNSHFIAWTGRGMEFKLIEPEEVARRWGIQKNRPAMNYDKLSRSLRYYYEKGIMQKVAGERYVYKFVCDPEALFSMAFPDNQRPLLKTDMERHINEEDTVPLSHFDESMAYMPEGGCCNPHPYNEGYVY
Sequence of HSF1 (Q00613 whole entry): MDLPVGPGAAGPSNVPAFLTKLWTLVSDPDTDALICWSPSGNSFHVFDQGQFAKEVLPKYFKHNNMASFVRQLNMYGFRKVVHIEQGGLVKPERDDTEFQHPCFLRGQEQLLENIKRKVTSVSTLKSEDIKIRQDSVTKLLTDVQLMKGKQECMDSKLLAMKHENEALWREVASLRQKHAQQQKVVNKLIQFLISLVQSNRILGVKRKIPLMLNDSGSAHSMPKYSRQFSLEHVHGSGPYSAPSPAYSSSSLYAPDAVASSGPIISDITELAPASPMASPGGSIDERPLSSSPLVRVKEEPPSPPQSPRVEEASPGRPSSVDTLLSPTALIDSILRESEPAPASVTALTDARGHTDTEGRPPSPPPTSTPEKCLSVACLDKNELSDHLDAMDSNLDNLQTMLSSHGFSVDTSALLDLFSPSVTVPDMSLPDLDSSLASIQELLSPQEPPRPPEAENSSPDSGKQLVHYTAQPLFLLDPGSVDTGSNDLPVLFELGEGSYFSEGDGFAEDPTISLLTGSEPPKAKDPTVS
Sequence of ELF4 (Q99607 whole entry): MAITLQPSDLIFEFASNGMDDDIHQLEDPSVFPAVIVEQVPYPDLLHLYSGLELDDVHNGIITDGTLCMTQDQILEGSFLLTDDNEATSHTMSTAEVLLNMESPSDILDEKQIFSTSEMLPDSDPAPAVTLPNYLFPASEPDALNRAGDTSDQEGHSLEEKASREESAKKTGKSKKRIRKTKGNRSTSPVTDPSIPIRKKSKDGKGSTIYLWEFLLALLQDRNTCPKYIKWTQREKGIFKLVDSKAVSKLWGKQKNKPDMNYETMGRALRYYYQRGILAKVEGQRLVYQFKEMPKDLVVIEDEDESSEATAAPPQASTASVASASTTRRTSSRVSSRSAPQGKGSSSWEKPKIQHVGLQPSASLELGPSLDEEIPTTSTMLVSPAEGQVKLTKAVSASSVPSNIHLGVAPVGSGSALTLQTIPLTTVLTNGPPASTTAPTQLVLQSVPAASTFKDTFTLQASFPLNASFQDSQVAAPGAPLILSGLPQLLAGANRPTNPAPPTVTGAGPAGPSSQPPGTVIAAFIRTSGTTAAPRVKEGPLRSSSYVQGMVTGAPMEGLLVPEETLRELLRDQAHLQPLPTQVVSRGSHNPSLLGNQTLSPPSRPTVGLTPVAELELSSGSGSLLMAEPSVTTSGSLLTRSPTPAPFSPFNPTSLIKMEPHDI
Sequence of ETV5 (P41161 whole entry): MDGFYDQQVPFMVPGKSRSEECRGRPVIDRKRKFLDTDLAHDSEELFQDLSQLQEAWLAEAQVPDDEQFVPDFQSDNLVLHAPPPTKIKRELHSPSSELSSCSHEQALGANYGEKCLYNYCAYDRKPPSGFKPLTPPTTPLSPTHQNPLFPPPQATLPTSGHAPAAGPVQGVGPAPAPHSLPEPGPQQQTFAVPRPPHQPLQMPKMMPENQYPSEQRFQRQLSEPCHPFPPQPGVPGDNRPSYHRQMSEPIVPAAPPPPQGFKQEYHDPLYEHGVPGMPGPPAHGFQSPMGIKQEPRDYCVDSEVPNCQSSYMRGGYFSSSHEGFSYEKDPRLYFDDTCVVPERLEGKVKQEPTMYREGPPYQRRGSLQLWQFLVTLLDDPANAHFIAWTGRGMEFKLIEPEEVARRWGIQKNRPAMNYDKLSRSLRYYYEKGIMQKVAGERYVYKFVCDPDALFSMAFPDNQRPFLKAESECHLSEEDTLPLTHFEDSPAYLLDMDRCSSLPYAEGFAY
Sequence of SPIB (Q01892 whole entry): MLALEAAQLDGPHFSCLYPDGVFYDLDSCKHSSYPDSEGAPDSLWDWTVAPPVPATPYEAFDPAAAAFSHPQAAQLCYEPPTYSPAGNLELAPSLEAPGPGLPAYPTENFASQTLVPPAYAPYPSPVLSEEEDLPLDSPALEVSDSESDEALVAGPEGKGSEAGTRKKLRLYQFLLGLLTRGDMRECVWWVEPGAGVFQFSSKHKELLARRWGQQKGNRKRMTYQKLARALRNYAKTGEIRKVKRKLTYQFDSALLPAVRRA
Sequence of CRX (O43186 whole entry): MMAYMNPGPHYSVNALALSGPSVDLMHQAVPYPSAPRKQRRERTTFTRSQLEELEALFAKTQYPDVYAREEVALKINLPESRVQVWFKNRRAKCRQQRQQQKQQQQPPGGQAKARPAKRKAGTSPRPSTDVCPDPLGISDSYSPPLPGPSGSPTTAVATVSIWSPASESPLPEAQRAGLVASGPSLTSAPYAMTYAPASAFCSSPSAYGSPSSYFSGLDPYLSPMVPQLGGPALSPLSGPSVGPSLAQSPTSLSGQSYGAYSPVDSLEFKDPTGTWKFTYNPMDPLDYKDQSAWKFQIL
Sequence of ELF1 (P32519 whole entry): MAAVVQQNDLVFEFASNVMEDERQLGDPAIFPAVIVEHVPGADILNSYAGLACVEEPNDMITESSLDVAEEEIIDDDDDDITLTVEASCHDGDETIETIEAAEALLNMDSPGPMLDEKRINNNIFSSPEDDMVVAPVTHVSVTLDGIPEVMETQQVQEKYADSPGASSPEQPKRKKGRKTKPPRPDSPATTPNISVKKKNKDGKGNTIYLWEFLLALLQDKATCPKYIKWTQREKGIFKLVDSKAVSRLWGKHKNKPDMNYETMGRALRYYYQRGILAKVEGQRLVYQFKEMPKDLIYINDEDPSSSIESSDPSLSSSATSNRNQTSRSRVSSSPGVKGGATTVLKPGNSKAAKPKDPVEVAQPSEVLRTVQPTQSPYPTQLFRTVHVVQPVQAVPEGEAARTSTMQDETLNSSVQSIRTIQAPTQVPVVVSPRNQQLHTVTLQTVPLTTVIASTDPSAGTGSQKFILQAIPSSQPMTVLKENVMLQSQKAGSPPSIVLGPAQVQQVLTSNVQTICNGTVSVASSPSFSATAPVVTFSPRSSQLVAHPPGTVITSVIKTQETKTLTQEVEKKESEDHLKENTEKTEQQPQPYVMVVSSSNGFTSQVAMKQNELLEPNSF

Regarding CAGCTT, the binding signal is 1.2 fold enrichment (6-mer frequency, TF over GST control) with FLI1; 1.27 fold enrichment (6-mer frequency, TF over GST control) in the assay with ELK1; 1.22 fold enrichment (6-mer frequency, TF over GST control) with GABPA; 1.2 fold enrichment (6-mer frequency, TF over GST control) in the assay with ERG; 1.26 fold enrichment (6-mer frequency, TF over GST control) with ELF1; 1.22 fold enrichment (6-mer frequency, TF over GST control) with EHF. The binding signal is 1.19 fold enrichment (6-mer frequency, TF over GST control) with SPI1; 1.2 fold enrichment (6-mer frequency, TF over GST control) with SPIB; 1.3 fold enrichment (6-mer frequency, TF over GST control) with ELK3; 1.2 fold enrichment (6-mer frequency, TF over GST control) with FEV; 1.17 fold enrichment (6-mer frequency, TF over GST control) with ETV5; 1.43 fold enrichment (6-mer frequency, TF over GST control) with HSF1. The binding signal in the assay with SPIC was 1.01 fold enrichment (6-mer frequency, TF over GST control); in the assay with ELF4, 1.19 fold enrichment (6-mer frequency, TF over GST control); with ELK4, 1.24 fold enrichment (6-mer frequency, TF over GST control); with ETV2 it was 1.36 fold enrichment (6-mer frequency, TF over GST control); in the assay with ELF3, 1.19 fold enrichment (6-mer frequency, TF over GST control); with CRX it was 1.9 fold enrichment (6-mer frequency, TF over GST control). Besides, the binding signal with ETV1 is 1.16 fold enrichment (6-mer frequency, TF over GST control).
